Screening results from PubChem.
NALP1 yeast inh: blocks the NALP1 inflammasome reconstituted in yeast; S. cerevisiae NALP1/ASC/caspase-1 growth, X-gal OD620, 72 h; inhibition, % at 10 µM; 280,000 tested, 0.61% active; AID 2071; in the data active = inhibition mostly above about 24%, no sharp cut-off; inactive = mostly below about 32%
HDAC3 inhib: blocks human histone deacetylase 3. O15379. recombinant HDAC3, fluorogenic peptide/trypsin coupled, fluorescence. inhibition, % at 8.3 µM. 320,000 tested, 0.15% active; in the data active = inhibition above about 26%, passing the limit was not always enough; inconclusive = no clear call, values can overlap the other calls
Efflux pump mplx: blocks antifungal efflux pumps in multiplex yeast assay; inhibition, % at 10 µM; S. cerevisiae Candida pump triplex, Nile Red efflux; 330,000 tested, 0.44% active;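 active = plate passing quality check with inhibition over a set limit, or well fluorescence over plate mean plus 4 SD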;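 also: Nile Red retained in pooled yeast measured as flow cytometry median fluorescence; 0% = buffer negative control and 100% = Enniatin B positive control; higher means more Nile Red kept so more efflux inhibition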
JMJD2C inh: human JMJD2C demethylase inhibition | Q9H3R0 | GST-JMJD2C(1-420) H3K9me3 demethylation, DELFIA europium | inhibition, % at 2.35 µM | 330,000 tested, 0.069% active | AID 2099;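 active = more than half of a compound's replicate wells show inhibition beyond 50%, single wells judged on their own value; inconclusive = some, but no more than half, of replicates pass 50% inhibition; inactive = no replicate passes 50% inhibition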;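 also: signal counts dimethyl H3K9 product captured on neutravidin plate; 0% = median of DMSO wells and 100% = 0.3 times that DMSO median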
Target sequence (Q9H3R0 1-420 limits assumed): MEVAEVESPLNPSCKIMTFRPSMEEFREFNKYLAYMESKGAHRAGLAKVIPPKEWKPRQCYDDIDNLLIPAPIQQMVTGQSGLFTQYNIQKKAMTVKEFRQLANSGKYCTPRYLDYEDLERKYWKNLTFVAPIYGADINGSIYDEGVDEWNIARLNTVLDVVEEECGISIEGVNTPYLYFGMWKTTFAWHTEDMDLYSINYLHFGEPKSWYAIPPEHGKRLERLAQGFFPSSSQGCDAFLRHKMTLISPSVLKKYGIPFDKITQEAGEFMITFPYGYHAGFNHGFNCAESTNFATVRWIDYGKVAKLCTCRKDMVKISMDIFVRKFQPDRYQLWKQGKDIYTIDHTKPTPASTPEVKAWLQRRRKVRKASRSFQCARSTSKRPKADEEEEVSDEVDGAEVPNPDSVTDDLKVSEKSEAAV
PolyA inh: yeast polyadenylation inhibition; S. cerevisiae SKY197-pL101 polyadenylation reporter, beta-gal luminescence; efflux-impaired pdr1/pdr3 knockout yeast; score 100 = 6 SD above DMSO; activity score, % at 12 µM; 300,000 tested, 0.02% active;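 active = lowest replicate activity score at least 50, where 100 means six control SD above control mean; inconclusive = lowest score under 50 but half or more replicates reach 50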;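 also: yeast exposed to compound for 9 h at 30 °C; higher score means more reporter readthrough which indicates perturbed polyadenylation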
NALP3 yeast inh: inhibitors of NALP3 inflammasome in yeast. inhibition, % at 10 µM. Yeast reconstituted NLRP3/ASC/caspase-1, beta-gal luminescence, 24 h. 330,000 tested, 0.39% active. AID 2825;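 active = inhibition of 50% or more; inactive = inhibition below 50%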;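 also: plate controls were induced DMSO wells for no effect and uninduced yeast grown without galactose for full effect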
Numbers without * were called inactive; ? = inconclusive; / = not tested or not shown. Hits are enriched below; roughly 1.5% of the tested compounds scored in any of these assays.

SMILES	NALP1 yeast inh	HDAC3 inhib	Efflux pump mplx	JMJD2C inh	PolyA inh	NALP3 yeast inh
CC1(C)Cc2c(ccc3ccccc23)C(c2cc3ccccc3oc2=O)=N1	34*	-6	0	-2	-8	-12
Cc1ccccc1C(=O)Nc1ccccc1	31*	0	0	3	12	7
CC1CCN(C(C(=O)Nc2ccc(C(C)C)cc2)c2ccc3c(c2)OCO3)CC1 (centres undefined)	38*	-6	0	4	-21	1
Cc1cc(NC(=O)/C(C#N)=C/c2ccco2)n(-c2ccccc2)n1	19	7	0	0	-17	19
CC(C)C[C@H](NC(=O)c1nc[nH]c1C(=O)N[C@@H](CC(C)C)C(=O)OC(C)(C)C)C(=O)OC(C)(C)C	/	1	0	-49	-10	1
CC(C)(C)OC(=O)N[C@@H](Cc1ccccc1)c1nnc(SCC(N)=O)o1	4	0	0	3	13	2
CCCC(C)c1nnc(NC(=O)C2CCCO2)s1 (centres undefined)	33*	-1	0	-1	19	24
CCOc1ccc2c(=O)c(Oc3ccccc3OCC)coc2c1	44*	-7	0	-2	-9	23
Cc1[nH]n(-c2ccccc2)c(=O)c1C(C[N+](=O)[O-])c1ccc(Cl)cc1 (centres undefined)	108*	/	0	-6	-110	17
O=C(NC1CCC(O)CC1)c1ccc(-c2ccc(Cl)cc2)o1 (centres undefined)	/	-7	0	10	-9	13
Cn1c(O)c(N=NC(=O)CNC(=O)c2ccco2)c2ccccc21	/	1	0	-30	6	17
Cc1sc(NC(=O)C2C3C=CC(C3)C2C(=O)O)c(C(N)=O)c1-c1ccc(C(C)C)cc1 (centres undefined)	10	-3	0	-11	11	8
COc1cc2c(C(=O)N3CCN(c4ccccc4F)CC3)cn(C)c(=O)c2cc1OC	7	44*	0	7	17	22
CCCOc1ccc(/C=C/C(=O)OCC(=O)N(C)c2c(N)n(Cc3ccccc3)c(=O)[nH]c2=O)cc1OCC	/	0	0	5	1	20
c1ccc(CNc2ncnc3c2cnn3-c2ccccc2)cc1	6	1	0	16	-8	24
O=C(Nc1ccccc1)/C(=C/c1ccc2c(c1)OCO2)NC(=O)c1ccco1	12	12	0	-2	-10	14
Cc1ccc(OC(=S)Nc2ccc(O)cc2)cc1	69*	6	0	1	/	15
COc1cc2c(cc1OC)C(c1cccc(C)c1)CC(=O)N2 (centres undefined)	44*	-4	0	7	-3	20
CNc1ccc(Oc2nc([N+](=O)[O-])nn2C)cc1	3	3	0	-33	11	-1
CCOC(=O)c1ccc(S(=O)(=O)NC2CCC(C)CC2)cc1 (centres undefined)	/	2	0	-10	/	26
Cc1ccc(S(=O)(=O)N[C@H](C(=O)NCC2CCC(C(=O)O)CC2)C(C)C)cc1 (some centres undefined)	18	16	0	0	4	-6
O=C(O)CCCn1cc(NC(=O)c2cccc(F)c2)cn1	27*	3	0	-3	8	2
CSCCC(NS(=O)(=O)c1ccc(Cl)cc1)C(=O)OCC(=O)N(C(C)C)C(C)C (centres undefined)	35*	-3	0	-16	2	3
COC(=O)C1CCN(Cc2cn(Cc3ccccc3)nc2-c2cc3ccccc3o2)CC1	32*	-6	0	3	8	20
O=C(COc1ncnc2sccc12)NC1CCCCC1	/	/	/	/	/	19
SMILES	NALP1 yeast inh	HDAC3 inhib	Efflux pump mplx	JMJD2C inh	PolyA inh	NALP3 yeast inh
COc1ccc(C(=O)C(/C=N/O)=N/Nc2ccc(F)cc2)cc1	20*	4	0	13	-24	35
Cc1noc(NS(=O)(=O)c2ccc(NC(=O)CC(C)C)cc2)c1C	38*	-1	0	10	4	-4
NC(=O)/C=C\C(=O)Nc1cccc(C(F)(F)F)c1	61*	8	0	6	-73	25
O=C(COc1ccccc1Br)NCc1ccco1	13	-4	0	3	-12	6
Cc1ccc(NS(=O)(=O)Cc2ccccc2)cc1Cl	-3	-2	0	0	10	41
C[C@H](CO)N1C[C@H](C)[C@@H](CN(C)S(=O)(=O)c2cccs2)Oc2c(NC(=O)CCC(F)(F)F)cccc2C1=O	/	-1	0	52*	/	1
COC(CNC(=O)[C@H](Cc1ccccc1)N1Cc2ccccc2C1=O)OC	14	1	0	1	8	-4
Oc1ccc(CN2CCC(Cc3ccccc3)CC2)c2cccnc12	31*	/	/	-10	-30	12
CCc1sc(C(=O)Nc2ncccc2O)cc1C	4	76*	0	-22	4	15
Cc1oc2cc(O)ccc2c(=O)c1Oc1ccc2ccccc2c1	32*	-4	0	7	-20	18
C#CCOCCOCCOCCNc1nc(N2CCN(C(=O)CCCCCCCCCCNC(=O)[C@H](CCCCN)n3cc(CCO)nn3)CC2)nc(N2CCN(C(=O)CCCCCCCCCCNC(=O)[C@H](CCCN=C(N)N)n3cc(C[C@@H](C)CC)nn3)CC2)n1	/	29*	0	16	/	16
O=C1/C(=C/c2ccccc2F)SC(=S)N1CCC(=O)N1CCCCC1CCO (centres undefined)	1	8	0	2	2	10
CN1C(=O)C(C)(C)N(C(=O)c2cccc([N+](=O)[O-])c2)c2ccccc21	23	-11	0	96	-8	14
O=S(=O)(Nc1ccccc1N1CCOCC1)c1ccc(Cl)cc1	/	-2	0	-3	/	21
CCN(CC)C(=O)c1sc(NC(=O)Cc2ccc(OC)cc2)c(C#N)c1C	43*	-2	0	2	-15	3
Cc1cc(C)cc(N2C(=O)CC(Cn3nc(C)cc3C)C2=O)c1 (centres undefined)	-7	-15	0	6	11	14
COC(=O)CS(=O)(=O)c1nnc([C@H](Cc2ccccc2)NC(=O)OC(C)(C)C)o1	13	55*	0	8	-5	13
COc1ccc(S(=O)(=O)n2nc(OC(=O)c3cccs3)cc2N)cc1	13	95*	0	25	-16	-18
COc1cc(N=c2ssnc2Cl)cc(OC)c1OC	-15	36*	0	-13	-7	9
C=CCc1c(O)nc(SCC(=O)c2ccccc2)[nH]c1=O	-7	37*	0	15	1	7
COc1ccc(C=O)cc1COc1ccc2c(c1)OCO2	/	/	/	/	/	17
O=C(NCc1ccccc1F)Nc1ccc([N+](=O)[O-])cc1	7	4	0	-2	32	25
